This is one part of a sample in which hits are shown more often than they occur.
FECH block = inhibitors of human ferrochelatase, primary screen, biochemical, purified FECH, Ni-mesoporphyrin absorbance; calls only at 10 µM (by protocol); hit rate 3.3% among 20,000; AID 1671448, 2021; Ni-mesoporphyrin absorbance 550 nm;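 active means enzyme reaction rate more than 3 SD below the solvent-only control wells on the same plate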;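 further: lower slope than DMSO wells means FECH inhibition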
Target sequence (P22830 whole entry, looked up): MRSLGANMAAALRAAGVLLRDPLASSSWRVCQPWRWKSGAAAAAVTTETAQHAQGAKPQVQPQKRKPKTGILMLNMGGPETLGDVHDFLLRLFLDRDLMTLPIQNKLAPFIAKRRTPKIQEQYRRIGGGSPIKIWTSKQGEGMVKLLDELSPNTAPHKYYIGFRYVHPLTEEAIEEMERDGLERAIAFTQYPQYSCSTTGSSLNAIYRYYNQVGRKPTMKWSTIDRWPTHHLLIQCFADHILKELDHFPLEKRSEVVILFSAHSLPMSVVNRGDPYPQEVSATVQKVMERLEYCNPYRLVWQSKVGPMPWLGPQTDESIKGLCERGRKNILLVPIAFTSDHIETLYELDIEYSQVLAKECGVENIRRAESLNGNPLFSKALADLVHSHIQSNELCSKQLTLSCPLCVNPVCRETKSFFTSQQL
Starred values were filed as active, the others as inactive.

`COc1ccccc1N1CCN(S(=O)(=O)c2cc(C(=O)N3CCCC3)cs2)CC1` gave FECH block inactive.
Screening CCCNC(=O)c1[nH]cnc1C(=O)NC1CCCCC1 returned FECH block inactive.
Screening O=C(c1nc(C2CC2)nn1-c1cccc2cccnc12)N1CCCCCC1 returned FECH block inactive.
`COC(=O)C1CCCCN1Cc1cccc(C(=O)Nc2c(C)noc2C)c1` (configuration not stated) gave FECH block inactive.
O=S(=O)(Nc1nc2n(n1)C(c1ccccc1)C=C(c1ccccc1)N2)c1ccc(Cl)cc1 (configuration not stated) was read as FECH block inactive.
`Cc1cccc(CC(=O)Nc2cc(C)nn2-c2ncnc3c2cnn3-c2ccc(Cl)cc2)c1` gave FECH block inactive.
O=S(=O)(c1ccccc1)N1CCC(n2c(C(F)(F)F)nc3cccnc32)CC1 was read as FECH block inactive.
Screening COc1cc(NCc2cccnc2N(C)Cc2ccccc2)ncn1 returned FECH block inactive.
`CCCc1cc(Sc2ccc(NC(=O)Nc3cccc(OC)c3)cc2)n2ncnc2n1` gave FECH block active.
`CCOc1ccccc1NC(=O)CN1CCN(Cc2ccc(F)cc2Cl)S1(=O)=O` gave FECH block active.
CCc1ccc2c(c1)-c1ccccc1S(=O)(=O)N2CC(=O)N1CCN(c2ccccc2)CC1 was read as FECH block inactive.
For CCOCCCNC(=O)C1CCN(c2ccc(-c3cccc(C)c3)nn2)CC1 the results were FECH block inactive.
For Cc1cccc(NCc2cc(=O)n3[nH]c(-c4ccccc4C)nc3n2)c1 the results were FECH block active.
Screening C=CCNC(=O)CN1c2ccc(Br)cc2-c2ccccc2S1(=O)=O returned FECH block active.
For CC(C)c1ccc(S(=O)(=O)NCc2nc3cccnc3n2Cc2ccccc2)cc1 the results were FECH block inactive.
Cc1ccc(C(=O)Nc2nc3n(n2)C(c2c(F)cccc2Cl)C=C(c2ccc(Cl)cc2)N3)cc1 (configuration not stated) was read as FECH block inactive.
Screening COc1ccc2nc(CNC(=O)CN3CCC(C)=N3)[nH]c2c1 returned FECH block inactive.
Screening COc1ccc(S(=O)(=O)NCCn2c(-c3ccccc3)nc3cccnc32)cc1OC returned FECH block active.
Screening Fc1ccc(CCC2CCCN(CCCn3cnnn3)C2)c(F)c1 (configuration not stated) returned FECH block active.
Screening COc1ccc(Nc2nc(NCCC3=CCCCC3)nc3c2cnn3-c2ccccc2)cc1 returned FECH block inactive.
Cn1ncc2c(NCCNC(=O)c3cccnc3)nc(C(C)(C)C)nc21 was read as FECH block inactive.
For CC(=O)Nc1cc(C2=CCCN(CC(C)N3CCOCC3)C2)nn1C (configuration not stated) the results were FECH block inactive.
For CCOc1ccccc1CNC(=O)COc1nc(C)nc2oc(C)c(C)c12 the results were FECH block inactive.
Screening O=S(=O)(NCc1nc2cccnc2n1C1CCCC1)c1cccc(Cl)c1 returned FECH block inactive.
`Cc1ccc(NC(=O)c2ccccc2C)cc1OCc1cc(=O)n2cccc(C)c2n1` gave FECH block inactive.
Screening COc1ccc(CCNC(=O)CN2CCN(Cc3ccc(F)cc3Cl)S2(=O)=O)cc1OC returned FECH block active.
Screening CCc1ccc(Cn2c(CNS(=O)(=O)c3ccc(C)cc3)nc3cccnc32)cc1 returned FECH block inactive.
Screening Cc1ccc(C)c(OC(C)C(=O)NCc2snnc2C(C)C)c1 (configuration not stated) returned FECH block inactive.
Screening O=C(NCc1ccccn1)C1(Oc2cccc3ncccc23)CCNCC1 returned FECH block inactive.
`O=C(c1ccc2oc(=O)n(Cc3ccccc3)c2c1)N1CCN(Cc2ccccc2)CC1` gave FECH block active.
Screening COc1ccccc1CNc1nc(SC)nc(-c2ccc(C)cc2)c1C#N returned FECH block inactive.
`Cc1ccc(CNC(=O)C2(C)Cn3nc(C(=O)N4CCOCC4)cc3C(=O)N2C)cc1` (configuration not stated) gave FECH block inactive.
Screening O=c1c2c(nc3nc(CNc4ccc(Br)cc4)[nH]n13)CCC2 returned FECH block active.
Screening CCc1nc2nc(C)[nH]n2c(=O)c1NC(=O)Nc1cccc(Cl)c1 returned FECH block inactive.
Screening Cc1ccc(C)c(CN2CCC(CNC(=O)c3cccc(=O)[nH]3)C2)c1 (configuration not stated) returned FECH block inactive.
Screening COc1ccccc1OCc1cc(C(=O)N(C)C(C)c2cccs2)no1 (configuration not stated) returned FECH block inactive.
O=C(NC1CC1)C1CCCN(C2CCN(c3nccc(C(F)(F)F)n3)CC2)C1 (configuration not stated) was read as FECH block inactive.
For CCc1cc(Sc2ccc(NC(=O)c3ccc(Cl)cc3)cc2)n2ncnc2n1 the results were FECH block inactive.
`CCc1cc(CN(C)C(=O)CN2C(=O)c3ccccc3C2=O)on1` gave FECH block active.
